PubChem BioAssay AID1159580 (chemical genetic matrix, 2015)
The campaign covered roughly 5,500 compounds. About 2,000 (36%) were called active. Not shown: some 18% with an inconclusive outcome. Rule as the data show it: active = normalized growth mostly below about 0.91 (no sharp cut-off); inconclusive = no clear call, values can overlap the other calls; inactive = mostly above about 0.92. Some of the results follow.

Assay: chemical genetic growth profiling, strain panel (AID 1159580);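 also: tested at 20 µM; growth read once vehicle control cultures reached saturation at 30 °C; 1 = growth at the plate median or of vehicle wells; lower values mean less growth of the strain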
Conditions: S. cerevisiae deletion strains, growth OD

Measured: normalized growth

COc1cc(=O)n(C)c2c(OCC(O)C(C)(C)O)cccc12 (stereo unspecified)
inactive: locus YAL013W, strain DEP1, stronger effect = lower value 1.03 | locus YAL040C, strain CLN3, stronger effect = lower value 0.99 | locus YCL061C, strain MRC1 (second series), stronger effect = lower value 1.01 | locus YDR363W, strain ESC2, stronger effect = lower value 1.01 | locus YER002W, strain NOP16, stronger effect = lower value 0.999 | locus YJR075W, strain HOC1, stronger effect = lower value 1.01 | locus YNL128W, strain TEP1, stronger effect = lower value 0.99 | locus YNL175C, strain NOP13, stronger effect = lower value 1 | locus YNL197C, strain WHI3, stronger effect = lower value 1.02 | locus YNL224C, strain SQS1, stronger effect = lower value 1.01 | locus YOR083W, strain WHI5 (second series), stronger effect = lower value 1.02
